# From PubChem BioAssay
# ELG1 repair inh: blocks ELG1-dependent DNA repair in HEK293T cells | HEK293T ELG1-luciferase reporter, luminescence, 16 h; DNA damage induced by 5-fluorouridine | Potency, µM (series often up to 46.1 µM), for the others: at the top dose activity change, negative = inhibition, actives largely listed as inhibitors | hit rate 2.3% among 330,000; further: on the % scale 0 is the no-effect control and ±100 the full control effect; nearly all actives have a fitted effect of over 55% in size
#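 Cells (2,000 per well) received 5-fluorouridine plus test compound or DMSO and were incubated 16 hr at 37 °C, 5% CO2. Luciferase activity was read by luminescence 30 min after ONE-Glo addition; signal suppression marked inhibition of damage-induced ELG1 function.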
# NPC1 prom act: activates the NPC1 promoter. Potency, µM (top dose mostly 9.22 µM), inactives show top-dose activation, most hits filed as activators. Huh7 NPC1 promoter luciferase reporter, 24 h. hit rate 2.4% among 320,000; further: % of control where 0% means no effect; nearly all actives have a fitted effect of over 60% in size
#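 Cells: Huh7 expressing luciferase under the NPC1 promoter, 1500/well. Seeded 2 h, compound added, incubated 24 h at 37 °C. Luciferase reagent, 10 min ambient, then luminescence.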
# Rab9 promoter act: activators of Rab9 promoter; Huh7 Rab9 promoter-luciferase reporter, luminescence, 24 h; Potency, µM (highest dose often 9.22 µM), for the others: top-dose activation, negative = inhibition, usual class: activators; hit rate 2.8% among 320,000; AID 485297; further: % of control where 0% means no effect; nearly all actives have a fitted effect of over 60% in size
#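 Luciferase signal after 10 min detection reagent at ambient indicates Rab9 promoter upregulation; stably transfected Huh7 cells were treated 24 h with compound in DMSO at 37 °C, 5% CO2.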
# ELG1 genotoxic: induces genotoxicity in HEK293T cells with luciferase-tagged ELG1; HEK293T ELG1-luciferase reporter, luminescence, 16 h; Potency, µM (series often up to 46 µM), inactives show top-dose activity change, positive = activation, most hits filed as activators; hit rate 1.3% among 330,000; AID 504466; further: % of control where 0% means no effect; nearly all actives have a fitted effect of over 60% in size
#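 Step 1: seed 2,000 HEK293T ELG1-luciferase cells per well. Step 2: add compound or DMSO, incubate 16 hr at 37 °C. Step 3: ONE-Glo, 30 min at room temperature, read luminescence.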
# SMN2 splice enh: increases expression of the SMN2 splice variant | AID 1458 | Potency, µM (series often up to 46.1 µM), for inactives: at the top dose activity change, positive = activation, most hits filed as activators | hit rate 2.8% among 210,000 | HEK293 SMN2-luciferase splicing reporter, luminescence, 30-36 h; further: % of control where 0% means no effect; nearly all actives have a fitted effect of over 55% in size
#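 HEK293 cells carry an SMN2 […]–luciferase reporter in which exon 7 inclusion puts luciferase in frame. Cells were plated 10-12 h before compound addition, then incubated 30-36 h at 37C. ONE-Glo luminescence was read; sodium butyrate at 4.5 mM final served as control.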
# FLuc counter: firefly luciferase modulation, counter-screen for miR-21 project; P08659; purified FLuc, Km substrates, luminescence inhibition; Potency, µM (top dose mostly 57.5 µM), inactives show at the highest dose activity change, negative = inhibition, hits mostly inhibitors; hit rate 6.9% among 360,000;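 further: plate controls were vehicle for no effect and reference inhibitor for full effect; nearly all actives have a fitted effect of over 55% in size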
# Target sequence (P08659 whole entry, looked up): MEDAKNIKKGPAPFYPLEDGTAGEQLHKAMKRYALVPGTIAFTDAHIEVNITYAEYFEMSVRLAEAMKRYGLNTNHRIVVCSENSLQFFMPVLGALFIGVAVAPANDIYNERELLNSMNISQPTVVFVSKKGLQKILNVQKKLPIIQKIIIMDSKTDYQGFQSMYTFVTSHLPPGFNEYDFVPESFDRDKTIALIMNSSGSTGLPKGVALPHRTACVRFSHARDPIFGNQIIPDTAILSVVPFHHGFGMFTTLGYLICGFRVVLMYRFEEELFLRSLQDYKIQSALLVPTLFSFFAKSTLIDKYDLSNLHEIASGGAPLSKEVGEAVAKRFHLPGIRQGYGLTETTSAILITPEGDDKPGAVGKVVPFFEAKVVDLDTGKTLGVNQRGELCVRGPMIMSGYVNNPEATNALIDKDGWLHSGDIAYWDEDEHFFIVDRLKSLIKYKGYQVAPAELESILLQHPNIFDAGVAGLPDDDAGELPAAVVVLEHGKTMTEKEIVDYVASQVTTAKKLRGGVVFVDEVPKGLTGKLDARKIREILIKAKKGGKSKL
#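 Purified P. pyralis luciferase (10nM final) with 10uM D-luciferin and 10uM ATP (Km levels) in 50mM Tris acetate pH 7.5, 10mM Mg acetate, 0.01% Tween-20, 0.05% BSA; qHTS 6-point titration, ~60 µM downward; luminescence read.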
# The depositor's hits bear a star; ? = inconclusive; / = not tested or not shown. Rows were chosen to be rich in hits. Some 9.2% of all compounds tested hit in one or more screens of this group. The call rests on the fitted dose curve; in most records, active means well fitted curve in the direction sought with a large enough effect; inconclusive means small, poorly fitted or top-dose-only effect, or another doubt; inactive means no such curve, though single readings can be large; an effect the other way counts as inactive or inconclusive. Potency means the concentration at half of the fitted maximal effect.
SMILES,ELG1 repair inh,NPC1 prom act,Rab9 promoter act,ELG1 genotoxic,SMN2 splice enh,FLuc counter
CCOc1ccc(N(CC(=O)NCCc2ccccc2)C(=O)CCC(=O)Nc2cc(C)ccn2)cc1,-6.1%,1.2%,-4.5%,-11.3%,/,0.5%
COc1ccc(-c2cc(OC(=O)c3ccc(Cl)cc3)c3c(C)oc(C)c3c(=O)c2)cc1,/,/,/,/,-5.0%,?
Cc1cc(/C=N/NC(=O)C(O)(c2ccccc2)c2ccccc2)c(C)n1-c1cccc(C(=O)O)c1,21.2%,-0.1%,0.7%,-1.2%,/,-6.9%
Cc1cc(/C=N/NC(=O)c2ccccc2F)c(C)n1-c1ccccc1,?,2.51µM*,0.631µM*,?,12.6µM*,2.13µM*
CCSc1nnc(NC(=O)Nc2cccc(C)c2)s1,?,?,?,-9.1%,/,10.7µM*
COc1ccc(C(=O)COC(=O)c2ccc(N(C)C)cc2)cc1,-5.2%,20.7%,?,-1.5%,5.3%,1.2%
O=c1c(-c2ccco2)[n+]([O-])c2ccccc2n1OCc1ccccc1[N+](=O)[O-],23.1µM*,-7.2%,-16.5%,-8.7%,-16.6%,-15.1%
CC(OC(=O)c1cc(O)c2ccccc2c1O)C(=O)Nc1ccc(C(N)=O)cc1 (configuration not stated),14.5%,10.4%,20.7%,9.8%,/,8.49µM*
CCN(c1ccccc1)c1ncnc2c1cnn2-c1ccc(OC)cc1,/,/,/,/,/,6.75µM*
COC(=O)c1ccc(COc2ccc(C)c(C)c2)o1,?,1.41µM*,1.58µM*,?,/,?
Cc1cc(NC(=O)c2ccccc2)sc1C,/,/,/,/,11.2µM*,3.38µM*
CC(NC(=O)Nc1ccc(F)cc1F)c1ccc2c(c1)OCO2 (configuration not stated),1.9%,-2.3%,5.4%,-1.2%,/,-0.4%
Cc1ccc(Nc2c(-c3ccccn3)nc3cc(C)ccn23)cc1,?,-14.7%,-16.5%,?,-75.0%,-11.1%
COc1ccc(NC(=O)c2oc3ccccc3c2NC(=O)C2CCCO2)cc1OC (configuration not stated),?,24.3%,?,-0.2%,?,?
Cc1ccccc1OCCOc1cccc(/C=N/NC(=O)Cc2nnc(N)s2)c1,?,1.58µM*,0.447µM*,-0.5%,5.01µM*,?
CCOC(=O)c1c(-c2ccc(C)cc2)csc1NC(=O)CCN1CCOCC1,-17.0%,-3.3%,-1.1%,-1.5%,-22.3%,-1.4%
CN(C(=O)c1ccncc1)c1nnc(-c2ccccn2)s1,?,23.1%,?,?,?,16.9µM*
COc1cccc(N=Nc2ccc(O)c3ncccc23)c1,?,21.6%,-17.6%,?,/,6.01µM*
COc1ccc(OC)c(NC(=O)c2cc3c(=O)n4ccccc4nc3n2C)c1,-7.1%,-8.0%,0.4%,10.4%,-14.5%,3.1%
O=C(Nc1ccsc1C(=O)O)c1ccc(Cl)cc1,?,2.82µM*,3.98µM*,23.1µM*,/,8.49µM*
Cc1ccc(Cc2nc(-c3cccnc3)no2)cc1,?,14.4%,7.3%,6.4%,10.2%,?
CCOC(=O)c1ccc(NC(=O)Nc2cccc(OCc3cc(=O)n4ccc(C)cc4n3)c2)cc1,/,/,/,/,/,-8.6%
CCc1ccc(C(=O)CN2C(=O)NC3(CCOc4ccccc43)C2=O)s1 (configuration not stated),-0.4%,-2.7%,1.4%,0.7%,/,16.9µM*
COc1ccc(-c2cc3c(=O)n(CC(=O)Nc4ccccc4C(F)(F)F)ccn3n2)cc1OC,/,/,/,/,/,-1.8%
Nc1c(N(CCC2=CCCCC2)C(=O)c2ccc([N+](=O)[O-])o2)c(=O)[nH]c(=O)n1Cc1ccccc1,-14.1%,5.7%,0.3%,-20.7%,/,-1.8%
Cc1cc(C(=O)COC(=O)C2CCN(C(=O)c3ccc(Cl)cc3)CC2)c(C)n1CC1CCCO1 (configuration not stated),10.2%,-3.8%,8.0%,9.8%,2.9%,15.1µM*
C/C(=N\N1CCN(c2ccccc2)CC1)c1ccncc1,9.3%,-4.0%,1.9%,0.0%,5.5%,3.2%
CCOc1ccc(OCc2ccc(C(=O)N3N=C(C(F)F)CC3(O)C(F)F)o2)cc1 (configuration not stated),0.5%,27.6%,3.98µM*,1.8%,?,-0.9%
Cc1oc(-c2ccc(Cl)cc2)nc1CN1CCCC(C(=O)N2CCOCC2)C1 (configuration not stated),3.9%,1.4%,-0.6%,-4.5%,/,-1.4%
COc1ccc(-n2ncc3c(N4CCCCC4)ncnc32)cc1,?,-16.5%,?,0.0651µM*,-111.1%,0.169µM*
